Reference: PubChem BioAssay (NCATS)
Results filed as inconclusive are left out. Calls of active or inactive are those of the source. The call rests on the fitted dose curve; in most records, active means well fitted inhibition curve with a large enough effect; inconclusive means small, poorly fitted or top-dose-only effect; inactive means flat fitted curve, though single readings scatter.

Biological target: Calcium and integrin-binding protein 1 (Homo sapiens) (UniProt Q99828)
Experiment: Primary qHTS for Identification of Calcium Integrin Binding Protein 1 (CIB1) Competitor (AID 1508620);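 further: GST tagged CIB1 binding a fluorescein labelled alphaIIb integrin peptide tracer; top concentration of the series differs between compounds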
Details: CIB1-GST / FITC-alphaIIb peptide fluorescence polarization; series mostly up to 114 µM
Source text: Assay Provider: Ulhas P. Naik, PhD Sidney Kimmel Medical College Thomas Jefferson University, Philadelphia, PA Primary function of platelets is to maintain hemostasis. At the site of vascular injury, platelets adhere to adhesive proteins such as collagen and von Willebrand factor. Adherent platelets are activated and generate soluble platelet agonists such as thrombin, ADP and thromboxane A2. Following exposure of circulating platelets to these agonists, results in platelet shape change, granule secretion and activation of platelet integrin alphaIIb-beta3. Ligand binding to activated integrin alphaIIb-beta3 triggers outside-in signaling, leading to platelet aggregation, stabilization of platelet plug, and clot retraction. Upon atherosclerotic plaque rupture also causes platelet plug formation, which underlies a number of cardiovascular diseases such as myocardial infraction and stroke. A number of anti-platelet drugs such as aspirin, clopidogrel, prasugrel, vorapaxar, and eptifibatide are currently available to prevent the thrombotic complications. However, these anti-platelet agents have several limitations including inherent variability in individual responses, developing resistance, and serious bleeding side effects. For these reasons they are not suitable for long-term protection. Based on the experiences with current anti-platelet drugs, it appears that the most useful therapeutic approach is to intersect the secondary responses such as integrin outside-in signaling or recruitment of platelets by TxA2 and secreted ADP. Compounds, which can largely preserve the primary hemostatic function of platelets but inhibit secondary response will be most desired therapeutic agents for treatment of cardiovascular disease. CIB1 is a calcium integrin binding protein, which specifically interact with the alphaIIb subunit of integrin alphaIIb-beta3. Binding of CIB1 to alphaIIb regulates the outside-in signaling in platelets, which is needed for thrombus stabilization and thrombus growth. […] Therefore, we propose that discovery of a small molecule that can prevent the association of CIB1 and alphaIIb-beta3 will be a potential anti-platelet agent that can block the thrombus formation without undue effect on hemostasis. Reference: [1] Naik MU, Nigam A, Manrai P, et al. CIB1 deficiency results in impaired thrombosis: the potential role of CIB1 in outside-in signaling through integrin alpha IIb beta 3. J Thromb Haemost.
PROTOCOL TABLES SEQUENCE No. (1, 2, 3, etc.); […] (e.g., Cells, Incubation, Reagent, etc.); VALUE and DESCRIPTION. 1; Reagent; 3 uL; Protein or buffer (4/3x) 2; Compound; 46 nL; Control inhibitor / compound library 3; Time; 15 min; Room temperature incubation 4; Reagent; 1 uL; Fluorescent labeled peptide (4x) 5; Time; 1000 rpm; Centrifuge 6; Time; 15 min; Room temperature incubation 7; Detection; Ex 480/ Em 540; ViewLux Fluorescence Read NOTES (numbers refer to sequence above) 1; Protein Mixture: C1B1-GST (final concentrations of 1 uM). […] 3; Room temperature incubation. 4; Fluorescent Labeled Peptide: FITC-aIIb (final concentration of 100 nM). Sequence of alphaIIb peptide: Acetyl-[…]-FITC (purity is 95.83%). 5; Centrifuge 1000 rpm (164 g) for 15 seconds. 6; Room temperature incubation. 7; ViewLux Fluorescent Polization Read: excitation = 480(20) / emission = 540(25) S and P; FITC Dichroic mirror.

Calcium and integrin-binding protein 1 (Homo sapiens), sequence (Q99828 whole entry, looked up): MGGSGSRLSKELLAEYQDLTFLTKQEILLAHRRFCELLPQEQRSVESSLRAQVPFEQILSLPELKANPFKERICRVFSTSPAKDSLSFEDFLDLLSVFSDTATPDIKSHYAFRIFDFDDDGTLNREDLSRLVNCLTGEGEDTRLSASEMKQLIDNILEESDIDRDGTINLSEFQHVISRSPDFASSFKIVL

SMILES | outcome
CCCCOc1ccc(-c2cncc(C(=O)NCc3cccnc3N3CCOCC3)c2)cc1Cl | inactive
C=C1C(=O)O[C@@H]2C[C@@H](C)[C@]34C[C@]5(C(=O)O[C@H]6CC(C)=C([C@H](C)CCCO)[C@H](OC(=O)C(C)CC)[C@H]65)[C@@H](C(C)=C3C[C@@H]12)[C@H]4OC(C)=O (stereo not given in full) | inactive
COCCOCCOc1ccc(C2=N[C@@](C)(C(=O)O)CS2)c(O)c1 | inactive
CCN(CCCOc1ccc2c(Nc3cc(CC(=O)Nc4cccc(F)c4)[nH]n3)ncnc2c1)CCOP(=O)(O)O | inactive
CC[C@H](CO)Nc1nc(Nc2cccc(-c3ccccn3)c2)c2ncn(C(C)C)c2n1 | inactive
CC1CCN(c2cc(NC(=O)c3ccccc3)ncn2)CC1 | inactive
Cc1ccccc1C(=O)Nc1ccc(C(=O)N2CCC[C@@H](O)c3cc(Cl)ccc32)c(C)c1 | inactive
Cc1[nH]c(/C=C2\C(=O)Nc3ccc(F)cc32)c(C)c1C(=O)NC[C@H](O)CN1CCOCC1 | inactive
Cc1nnsc1C(=O)Nc1ccc(-n2nc(C(F)(F)F)cc2C(F)(F)F)cc1 | inactive
O=C(OCC#CCSc1nnc(-c2cccc3ccccc23)o1)c1ccc(F)cc1F | inactive
Fc1ccc(C2CCNC[C@H]2COc2ccc3c(c2)OCO3)cc1 (stereo not given in full) | inactive
CC(C)COc1ccc(CNC(=O)N(Cc2ccc(F)cc2)C2CCN(C)CC2)cc1 | inactive
C=C1C(=O)O[C@@H]2/C=C(/C)CC3C=C(C[C@H](OC(=O)/C(C)=C\C)[C@@H]12)C(=O)O3 (stereo not given in full) | inactive
Cc1c(C(=O)NCCCO)cnn1-c1nc(-c2cccc(C(F)(F)F)c2)cs1 | inactive
Cc1ccc(NS(=O)(=O)c2cc3c(cc2N[C@@H](C)CO)NC(=O)CC3)cc1Cl | inactive
COc1cc2nc(N3CCN(C)CC3)nc(NC3CCN(Cc4ccccc4)CC3)c2cc1OC | inactive
CCN(CC)c1ccc(C(=C2C=CC(=[N+](CC)CC)C=C2)c2cc(S(=O)(=O)O)ccc2S(=O)(=O)[O-])cc1 | inactive
Nc1nc(NCC2CCC(CNS(=O)(=O)c3cccc4ccccc34)CC2)nc2ccccc12 (stereo not given) | inactive
CCOC(=O)c1cccc(CNc2ccc(N(C)C(=O)Nc3ccccc3)cc2)c1 | inactive
CC1CCC2C(C)(C)C(O)CCC2(C)C12Cc1c(O)cc3c(c1O2)CN(C(CCCN=C(N)N)C(=O)O)C3=O (stereo not given) | inactive

SMILES | outcome
CC(=O)Nc1ccc(C(=O)Nc2ccccc2N)cc1 | inactive
N#Cc1cccc(C#N)c1-c1nc2c3ccccc3c3cc(Cl)ccc3c2[nH]1 | inactive
O=C(Nc1ccc(S(=O)(=O)Nc2nccs2)cc1)c1cc(-c2ccccc2)nc2ccccc12 | inactive
CC1CCC2(NC1)OC1CC3C4CC=C5CC(O[C@@H]6O[C@H](CO)[C@@H](O[C@@H]7O[C@@H](C)[C@H](O)[C@@H](O)[C@H]7O)[C@H](O)[C@H]6O[C@@H]6O[C@@H](C)[C@H](O)[C@@H](O)[C@H]6O)CCC5(C)C4CCC3(C)C1C2C (stereo not given in full) | inactive
CCNC(=O)[C@@H]1CCCN1C(=O)[C@H](CCCN=C(N)N)NC(=O)[C@H](CC(C)C)NC(=O)[C@@H](CC(C)C)NC(=O)[C@H](Cc1ccc(O)cc1)NC(=O)[C@H](CO)NC(=O)[C@H](Cc1c[nH]c2ccccc12)NC(=O)[C@H](Cc1cnc[nH]1)NC(=O)[C@@H]1CCC(=O)N1 | inactive
CC(=O)N1CCN([C@H]2CCN(C(=O)N(C)[C@H](C)c3cc(C(F)(F)F)cc(C(F)(F)F)c3)[C@@H](c3ccc(F)cc3C)C2)CC1 | inactive
CC(C)n1nc(Cc2cccc3ccccc23)c2c(N)ncnc21 | inactive
CC(=O)C1=C(O)C2c3c[nH]c4cccc(c34)CC2C(C)(C)N(C)C1=O (stereo not given) | inactive
COc1cc([C@@H](CC(=O)O)c2ccc(C)c(CN3C[C@@H](C)Oc4ccccc4S3(=O)=O)c2)cc2nnn(C)c12 | inactive
Cc1cc(C)c(-c2csc(NC(=O)c3ccccc3)n2)c(C)c1 | inactive
CC(C)(C)c1ccc(CNC(=S)NCc2ccc(NS(C)(=O)=O)c(F)c2)cc1 | inactive
CCOc1ccc(-c2nc(-c3cccc4c3CCC4NCCO)no2)cc1OCC (stereo not given) | inactive
COc1ccc2c(c1)C[C@H](C(=O)Nc1ccc(-c3cn[nH]c3)cc1OCCN(C)C)CO2 | inactive
COc1ccccc1-c1cc(Nc2cccc(CS(N)(=O)=O)c2)ncn1 | inactive
CNC(=O)c1cccc2cc(Oc3ccnc4cc(OCC5(N)CC5)c(OC)cc34)ccc12 | inactive
O=C(O)c1ccc(O)c2ncc(N3CCCN(CCc4cccc5ccccc45)CC3)cc12 | inactive
CC1(C)SC2C(NC(=O)[C@H](C(=O)O)c3ccsc3)C(=O)N2C1C(=O)O (stereo not given in full) | inactive
Clc1ccc2ncc(-c3cccc(NC4CCNC4)n3)n2c1 (stereo not given) | inactive
O=C(OCC#CCSc1nnc(-c2cccc3ccccc23)o1)c1ccc(F)c(F)c1 | inactive
COCCNCc1ccc(-c2cc3nccc(Oc4ccc(NC(=S)NC(=O)Cc5ccc(F)cc5)cc4F)c3s2)nc1 | inactive
